PubChem BioAssay AID1159580 (chemical genetic matrix, 2015)
Several values for one entry are separate records, joined by “and”; a condition that tells them apart may be missing. Equal entries are not always repeated. Out of some 5,500 compounds screened, about 2,000 (36%) were called active. Another 18% or so got no clear call; they are omitted. Rule as the data show it: active = normalized growth mostly below about 0.91 (no sharp cut-off); inconclusive = no clear call, values can overlap the other calls; inactive = mostly above about 0.92. Some of the results follow.

Assay: chemical genetic growth profiling, strain panel (AID 1159580);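 also: tested at 20 µM; growth read once vehicle control cultures reached saturation at 30 °C; 1 = growth at the plate median or of vehicle wells; lower values mean less growth of the strain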
Conditions: S. cerevisiae deletion strains, growth OD

Measured: normalized growth

CCOC(=O)c1c(C)cc(OC)cc1O
inactive: locus YAL013W, strain DEP1, stronger effect = lower value 1 | locus YAL021C, strain ccr4, stronger effect = lower value 1.02 | locus YAL026C, strain drs2, stronger effect = lower value 0.977 | locus YAL030W, strain snc1, stronger effect = lower value 0.962 | locus YBL061C, strain skt5, stronger effect = lower value 0.981 | locus YBR009C, strain hhf1, stronger effect = lower value 0.962 | locus YBR021W, strain FUR4, stronger effect = lower value 0.971 | locus YBR023C, strain chs3, stronger effect = lower value 0.97 | locus YBR171W, strain sec66, stronger effect = lower value 0.934 | locus YBR229C, strain ROT2, stronger effect = lower value 1 | locus YBR231C, strain swc5, stronger effect = lower value 0.987 | locus YBR279W, strain paf1, stronger effect = lower value 0.993 | locus YCL011C, strain gbp2, stronger effect = lower value 0.975 | locus YCL016C, strain dcc1, stronger effect = lower value 0.971 | locus YCL029C, strain bik1, stronger effect = lower value 0.949 | locus YCL061C, strain MRC1, stronger effect = lower value 0.972 | locus YCL069W, strain vba3, stronger effect = lower value 0.969 | locus YCR088W, strain abp1, stronger effect = lower value 0.953 | locus YDL005C, strain med2, stronger effect = lower value 1.01 | locus YDL035C, strain GPR1, stronger effect = lower value 0.983 | locus YDL040C, strain nat1, stronger effect = lower value 0.959 | locus YDL074C, strain BRE1, stronger effect = lower value 0.955 | locus YDL101C, strain DUN1, stronger effect = lower value 1.01 | locus YDL134C, strain PPH21, stronger effect = lower value 0.996 | locus YDL185W, strain tfp1, stronger effect = lower value 0.984 | locus YDL192W, strain arf1, stronger effect = lower value 0.942 | locus YDR001C, strain nth1, stronger effect = lower value 0.96 | locus YDR069C, strain doa4, stronger effect = lower value 0.999 | locus YDR150W, strain NUM1, stronger effect = lower value 1.01 | locus YDR159W, strain sac3, stronger effect = lower value 0.926 | locus YDR162C, strain NBP2, stronger effect = lower value 1.01 | locus YDR195W, strain ref2 1.1 | locus YDR297W, strain sur2, stronger effect = lower value 0.975 | locus YDR334W, strain swr1, stronger effect = lower value 0.979 | locus YDR335W, strain msn5, stronger effect = lower value 0.991 | locus YDR388W, stronger effect = lower value 0.958 | locus YEL003W, strain gim4, stronger effect = lower value 0.964 | locus YEL037C, strain rad23, stronger effect = lower value 0.978 | locus YEL061C, strain CIN8 (second series), stronger effect = lower value 0.962 | locus YEL061C, strain CIN8, stronger effect = lower value 0.989 | locus YER015W, strain faa2, stronger effect = lower value 0.991 | locus YER016W, strain bim1, stronger effect = lower value 0.975 | locus YER111C, strain swi4, stronger effect = lower value 0.985 | locus YER155C, strain BEM2, stronger effect = lower value 0.985 | locus YER167W, strain BCK2, stronger effect = lower value 0.935 | locus YFR010W, strain ubp6, stronger effect = lower value 0.99 | locus YGL078C, strain dbp3, stronger effect = lower value 0.963 | locus YGL086W, strain mad1, stronger effect = lower value 0.943 | locus YGL167C, strain pmr1, stronger effect = lower value 0.973 | locus YGL173C, strain kem1, stronger effect = lower value 0.985 | locus YGL227W, strain vid30, stronger effect = lower value 0.963 | locus YGL240W, strain doc1, stronger effect = lower value 0.903 | locus YGL248W, strain PDE1, stronger effect = lower value 1 | locus YGL253W, strain hxk2, stronger effect = lower value 0.994 | locus YGR078C, strain PAC10, stronger effect = lower value 0.965 | locus YGR135W, strain pre9, stronger effect = lower value 0.912 | locus YGR229C, strain SMI1, stronger effect = lower value 0.972 | locus YGR252W, strain gcn5, stronger effect = lower value 0.918 | locus YHR013C, strain ard1, stronger effect = lower value 0.969 | locus YHR027C, strain rpn1, stronger effect = lower value 0.988 | locus YHR030C, strain SLT2, stronger effect = lower value 0.983 and 0.948 | locus YHR079C, strain IRE1, stronger effect = lower value 0.956 | locus YHR094C, strain hxt1, stronger effect = lower value 0.946 | locus YHR129C, strain ARP1, stronger effect = lower value 0.983 | locus YHR142W, strain chs7, stronger effect = lower value 0.918 | locus YHR200W, strain rpn10, stronger effect = lower value 0.926 | locus YIL066C, strain RNR3, stronger effect = lower value 1 | locus YIL073C, strain SPO22, stronger effect = lower value 0.891 | locus YIR030C, strain dcg1, stronger effect = lower value 0.94 | locus YJL092W, strain hpr5, stronger effect = lower value 0.96 | locus YJL095W, strain BCK1 (second series), stronger effect = lower value 0.976 | locus YJL095W, strain BCK1, stronger effect = lower value 0.951 and 0.943 | locus YJL115W, strain asf1, stronger effect = lower value 0.981 | locus YJL129C, strain trk1, stronger effect = lower value 0.933 | locus YJL134W, strain LCB3, stronger effect = lower value 0.988 | locus YJL154C, strain vps35, stronger effect = lower value 0.97 | locus YJL166W, strain qcr8, stronger effect = lower value 0.97 | locus YJL168C, strain set2, stronger effect = lower value 0.959 | locus YJL187C, strain SWE1 (second series), stronger effect = lower value 1 | locus YJL187C, strain SWE1, stronger effect = lower value 0.979 | locus YJR043C, strain POL32, stronger effect = lower value 0.921 | locus YJR066W, strain TOR1, stronger effect = lower value 0.9
active: locus YDR101C, strain arx1, stronger effect = lower value 0.917 | locus YDR137W, strain rgp1, stronger effect = lower value 0.784 | locus YDR318W, strain mcm21, stronger effect = lower value 0.902 | locus YDR392W, strain spt3, stronger effect = lower value 0.724 | locus YDR502C, strain sam2, stronger effect = lower value 0.921 | locus YER110C, stronger effect = lower value 0.899 | locus YER155C, strain BEM2 (second series), stronger effect = lower value 0.609 | locus YHR079C, strain IRE1 (second series), stronger effect = lower value 0.912 | locus YIL125W, strain kgd1, stronger effect = lower value 0.929 | locus YJL164C, strain tpk1, stronger effect = lower value 0.911
